Where “and” joins values, the source holds several entries; their conditions need not be identical. Equal values may be shown once. More than one record can exist for a structure, and the calls need not agree. Calls of active or inactive are those of the source. The calls were made as follows: active = hit-call score of the fitted dose curve at least 0.9, where 1 is the maximum; inactive = score below 0.9.
Legend:
[1] = ATG_CRE_CIS: Attagene CIS-FACTORIAL HepG2 Assay for human cAMP Responsive Element (CRE) binding protein 3 (AID 2282926); conditions: HepG2 CRE cis-reporter, Attagene multiplexed mRNA; actives raise or lower the signal
Procedure, shortened: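 Endogenous transcription factor activity read via CRE-regulated reporter transcripts in transfected HepG2 cells. After 24 h exposure, RNA was reverse-transcribed, amplified, fluorescently labelled and sized by capillary electrophoresis; gain or loss fitted against DMSO.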

[2] = target: CCAAT/enhancer-binding protein beta (Homo sapiens) (UniProt P17676); assay: ATG_C_EBP_CIS: Attagene CIS-FACTORIAL HepG2 Assay for human CCAAT/Enhancer Binding Protein (C/EBP) beta (AID 2282927); conditions: HepG2 Attagene cis-factorial transcription factor reporter; actives raise or lower the signal
CCAAT/enhancer-binding protein beta (Homo sapiens), sequence (P17676 whole entry, looked up): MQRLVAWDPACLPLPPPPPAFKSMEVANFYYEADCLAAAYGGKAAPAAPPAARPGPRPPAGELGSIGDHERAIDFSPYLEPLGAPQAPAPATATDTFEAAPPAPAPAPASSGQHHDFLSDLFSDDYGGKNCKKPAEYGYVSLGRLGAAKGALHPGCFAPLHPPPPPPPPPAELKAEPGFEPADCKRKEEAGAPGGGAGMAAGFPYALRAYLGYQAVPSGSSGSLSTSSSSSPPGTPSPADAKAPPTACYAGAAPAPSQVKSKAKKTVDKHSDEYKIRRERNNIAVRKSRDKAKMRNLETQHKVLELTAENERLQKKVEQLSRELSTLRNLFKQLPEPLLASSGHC
Procedure, shortened: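 Following a 24 h incubation with test chemical, transfected HepG2 cells yielded RNA whose reporter transcripts were quantified by RT-PCR and fluorescent capillary electrophoresis, with DMSO serving as baseline for bidirectional fitting.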

[3] = ATG_CMV_CIS: Attagene CIS-FACTORIAL HepG2 Assay for human CMV (Internal Marker) (AID 2282928); conditions: HepG2 CMV promoter reporter, transcription factor profiling; actives raise or lower the signal;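 also: endpoint acts as a background internal control marker rather than a target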
Procedure, shortened: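 24 h chemical treatment, HepG2 with transient multi-reporter transfection; RNA → oligo(dT) RT → PCR → 6-FAM extension → HpaI digest → CE fluorescence. Bidirectional fit, DMSO negative control.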

[4] = ATG_DR4_LXR_CIS: Attagene CIS-FACTORIAL HepG2 Assay for human Liver X Receptor (LXR), DR4 submotif (AID 2282929); conditions: HepG2 Attagene DR4 cis-reporter, mRNA transcription; actives raise or lower the signal
Procedure, shortened: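 Cells were transfected with multiple reporter transcription units, exposed to chemicals for 24 hours, then lysed for RNA. Reporter mRNA induction was measured by RT-PCR with capillary electrophoresis detection and fitted in both directions relative to DMSO.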

[5] = target: Aryl hydrocarbon receptor (Homo sapiens) (UniProt P35869); assay: ATG_Ahr_CIS: Attagene CIS-FACTORIAL HepG2 Assay for human Aryl Hydrocarbon Receptor (Ahr) (AID 2282930); conditions: HepG2 AhR cis-factorial reporter transcription; actives raise or lower the signal
Aryl hydrocarbon receptor (Homo sapiens), sequence (P35869 whole entry, looked up): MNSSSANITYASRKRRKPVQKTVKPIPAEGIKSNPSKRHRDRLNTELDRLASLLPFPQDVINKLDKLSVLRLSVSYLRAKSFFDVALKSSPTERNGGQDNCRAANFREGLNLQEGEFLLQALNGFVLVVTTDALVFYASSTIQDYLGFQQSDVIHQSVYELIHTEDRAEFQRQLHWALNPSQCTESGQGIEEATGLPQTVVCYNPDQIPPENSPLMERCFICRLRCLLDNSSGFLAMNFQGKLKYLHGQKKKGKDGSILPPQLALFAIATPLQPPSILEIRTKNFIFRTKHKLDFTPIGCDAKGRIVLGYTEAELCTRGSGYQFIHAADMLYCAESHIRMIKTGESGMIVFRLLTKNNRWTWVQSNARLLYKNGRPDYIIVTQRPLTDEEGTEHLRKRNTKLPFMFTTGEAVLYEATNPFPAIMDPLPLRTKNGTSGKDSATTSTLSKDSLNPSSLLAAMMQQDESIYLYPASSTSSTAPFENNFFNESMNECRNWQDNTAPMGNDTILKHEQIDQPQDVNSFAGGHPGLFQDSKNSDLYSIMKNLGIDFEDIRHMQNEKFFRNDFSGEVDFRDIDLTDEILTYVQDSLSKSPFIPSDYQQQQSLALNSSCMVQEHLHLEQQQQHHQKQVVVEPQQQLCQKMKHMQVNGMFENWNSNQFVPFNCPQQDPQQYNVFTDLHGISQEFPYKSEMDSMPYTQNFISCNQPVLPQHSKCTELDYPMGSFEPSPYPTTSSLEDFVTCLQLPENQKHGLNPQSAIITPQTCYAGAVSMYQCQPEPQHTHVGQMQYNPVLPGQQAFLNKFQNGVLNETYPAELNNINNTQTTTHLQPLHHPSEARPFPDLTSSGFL
Procedure, shortened: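 Values derive from bidirectional fitting against DMSO negative control. Underlying signal: cis-element reporter mRNA in transiently transfected HepG2, harvested 24 h post-dose and measured by RT-PCR plus capillary electrophoresis.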

[6] = ATG_AP_1_CIS: Attagene CIS-FACTORIAL HepG2 Assay for human Activator Protein 1 (AP-1) (AID 2282931); conditions: HepG2 Attagene cis-factorial AP-1 reporter mRNA; actives raise or lower the signal
Procedure, shortened: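 Endogenous transcription-factor activity in human HepG2 liver cells is read through a cis-promoter reporter transcript, sampled 24 h after dosing. Detection uses RT-PCR with capillary electrophoresis; values come from bidirectional fitting relative to DMSO.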

[7] = ATG_BRE_CIS: Attagene CIS-FACTORIAL HepG2 Assay for human Bone Morphogenetic Protein (BMP) Response Element (BRE) (AID 2282933); conditions: HepG2 BMP response element reporter, Attagene transcription factor profiling; actives raise or lower the signal
Procedure, shortened: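 Read-out: reporter mRNA induction quantified by RT-PCR and capillary electrophoresis after 24 h chemical exposure of transfected HepG2 cells. Endogenous factor activity on the BMP response element; gain or loss fitted against DMSO baseline.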

[8] = target: Transcription factor E2F1 (Homo sapiens) (UniProt Q01094); assay: ATG_E2F_CIS: Attagene CIS-FACTORIAL HepG2 Assay for human E2F Transcription Factor 1 (AID 2282935); conditions: HepG2 Attagene cis-reporter, E2F reporter RNA transcripts; actives raise or lower the signal
Transcription factor E2F1 (Homo sapiens), sequence (Q01094 whole entry, looked up): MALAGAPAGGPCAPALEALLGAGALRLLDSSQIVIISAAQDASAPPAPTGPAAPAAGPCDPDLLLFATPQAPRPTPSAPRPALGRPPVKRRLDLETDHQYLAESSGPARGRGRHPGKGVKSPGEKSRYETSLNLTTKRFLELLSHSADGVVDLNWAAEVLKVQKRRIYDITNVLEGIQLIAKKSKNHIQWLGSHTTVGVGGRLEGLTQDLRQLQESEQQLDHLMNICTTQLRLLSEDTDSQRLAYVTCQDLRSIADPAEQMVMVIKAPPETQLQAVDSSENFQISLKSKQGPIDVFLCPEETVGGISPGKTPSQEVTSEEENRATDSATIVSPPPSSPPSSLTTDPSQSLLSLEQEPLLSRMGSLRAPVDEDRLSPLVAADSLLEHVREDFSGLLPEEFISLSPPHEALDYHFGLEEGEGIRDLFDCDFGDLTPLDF
Procedure, shortened: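 In this cis-factorial format, endogenous factor activity drives transfected reporters in HepG2; transcripts collected at 24 h are quantified by fluorescence after RT-PCR and capillary separation.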

[9] = ATG_AP_2_CIS: Attagene CIS-FACTORIAL HepG2 Assay for human Activator Protein 2 (AP-2) (AID 2282932); conditions: HepG2 AP-2 cis-reporter, Attagene transcription factor profiling; actives raise or lower the signal
Procedure, shortened: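 Assay in transfected HepG2 with promoter-regulated reporters, 24 h incubation after dosing. Signal is reporter mRNA fluorescence (RT-PCR, capillary electrophoresis), analysed for both increases and decreases relative to DMSO controls.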

[10] = target: Retinoic acid receptor alpha (Homo sapiens) (UniProt P10276); assay: ATG_DR5_RAR_CIS: Attagene CIS-FACTORIAL HepG2 Assay for human Retinoic Acid Receptor Alpha (RARE), DR5 submotif (AID 2282934); conditions: HepG2 Attagene cis-factorial RARE DR5 reporter, mRNA; actives raise or lower the signal;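 as to AC50: reporter responds to endogenous RAR alpha beta and gamma in HepG2 not RARA alone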
Retinoic acid receptor alpha (Homo sapiens), sequence (P10276 whole entry, looked up): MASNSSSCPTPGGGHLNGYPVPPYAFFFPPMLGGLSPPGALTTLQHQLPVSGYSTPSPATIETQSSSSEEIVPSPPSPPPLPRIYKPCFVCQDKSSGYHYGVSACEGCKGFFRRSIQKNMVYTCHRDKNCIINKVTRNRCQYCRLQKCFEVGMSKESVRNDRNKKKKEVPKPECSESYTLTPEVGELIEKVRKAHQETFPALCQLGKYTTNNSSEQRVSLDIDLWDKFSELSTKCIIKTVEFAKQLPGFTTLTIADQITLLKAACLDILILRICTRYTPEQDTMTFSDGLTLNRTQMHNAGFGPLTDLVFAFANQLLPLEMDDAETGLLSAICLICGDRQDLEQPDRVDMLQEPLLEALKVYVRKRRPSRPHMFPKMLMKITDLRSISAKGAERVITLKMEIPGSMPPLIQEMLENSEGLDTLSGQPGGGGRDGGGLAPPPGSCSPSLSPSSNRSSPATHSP
Procedure, shortened: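 Endpoint fitted in both directions relative to DMSO as negative control. It reflects DR5 cis-element reporter mRNA induction in transiently transfected HepG2 cells, measured 24 h after dosing through RT-PCR and fluorescent capillary electrophoresis.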

| Structure (SMILES) | outcome [1] | outcome [2] | outcome [3] | outcome [4] | outcome [5] | outcome [6] | outcome [7] | outcome [8] | outcome [9] | AC50 [3] | AC50 [5] | AC50 [6] | AC50 [7] | outcome [10] | AC50 [4] | AC50 [1] | AC50 [2] | AC50 [10] |
| --- | --- | --- | --- | --- | --- | --- | --- | --- | --- | --- | --- | --- | --- | --- | --- | --- | --- | --- |
| CCCCc1nc2cccnc2n1Cc1ccc(-c2ccccc2-c2nnn[nH]2)cc1 | inactive | inactive | inactive | inactive | inactive | inactive | inactive | inactive | – | – | – | – | – | – | – | – | – | – |
| C/C=C/C=C/C(=O)O | inactive | inactive | inactive | inactive | inactive | inactive | inactive | inactive | inactive | – | – | – | – | – | – | – | – | – |
| CCCCCCC(C=O)=Cc1ccccc1 | inactive | inactive | inactive | inactive | – | inactive | inactive | inactive | inactive | 74.3 µM (active) | 37.4 µM (active) and 60 µM (active) | 60 µM (active) | 44.9 µM (active) | inactive | – | – | – | – |
| CN(C)CCCN(C)CCCN(C)C | inactive | inactive | inactive | – | inactive | inactive | inactive | inactive | inactive | – | – | – | – | – | 24.5 µM (active) | – | – | – |
| CCCC(=O)O | – | inactive | – | inactive | inactive | inactive | inactive | inactive | – | 44.4 µM (active) | – | – | – | inactive | – | 0.0135 µM (active) | – | – |
| Cc1ccc(-c2cc(C(F)(F)F)nn2-c2ccc(S(N)(=O)=O)cc2)cc1 | inactive | inactive | inactive | – | inactive | inactive | inactive | inactive | inactive | – | – | – | – | inactive | 14.4 µM (active) | – | – | – |
| CC1=C(C)S(=O)(=O)CCS1(=O)=O | inactive | – | – | inactive | inactive | – | inactive | inactive | inactive | 143 µM (active) | – | 166 µM (active) | – | – | – | – | 129 µM (active) | – |
| NC1CCCCC1 | inactive | inactive | inactive | inactive | inactive | inactive | inactive | inactive | – | – | – | – | – | inactive | – | – | – | – |
| CCCCCCCCCCCCCCCCO | inactive | inactive | inactive | inactive | inactive | inactive | inactive | inactive | inactive | – | – | – | – | – | – | – | – | 100 µM (active) |

— PubChem BioAssay (EPA / NIEHS)
